p53null 39C kill = selectivity test: cytotoxicity in p53 null cells, nonpermissive temperature. 55,000 compounds, 0.97% hits. Potency, µM (highest dose often 46.1 µM), for the others: at the top dose activity, negative = cell killing, actives largely listed as cytotoxic. H1299 p53-null (neo) cells, 39C, ATPlite viability, 24 h;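 also: potency is read from the fitted curve at half-maximal effect; 0% = DMSO only and -100% = full killing by 100 µM tamoxifen; nearly all actives have a fitted effect of over 50% in size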
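Cells seeded at 600/well, 37C overnight. Compound added (up to 46 uM), plates shifted to 39C for 24 hr. ATPlite added, luminescence read after 20 min at room temperature.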
PMP22 txn prim = modulators of PMP22 gene transcription in S16 Schwann cells. S16 Pmp22-F2sN Schwann cells, FLuc/NLuc coincidence luminescence, 24 h. Potency, µM (series often up to 57.5 µM), inactives show at the top dose activity change, negative = inhibition, hits mostly inhibitors. 43,000 compounds, 2% hits; active = clear falling dose curves in both reporters; inconclusive = both reporters move, but less clearly or upward; inactive = either reporter flat; the % is the NLuc reporter signal; also: potency is read from the fitted curve at half-maximal effect; % is scaled to controls: 0 for no effect and ±100 for the full control effect
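Transcriptional readout in edited S16(c9) cells: two luciferases reported from the Pmp22 locus, measured in turn after 24 h compound incubation.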
S16 F2sN tox = S16 Schwann cell cytotoxicity; S16 Pmp22-F2sN Schwann cells viability, CellTiter-Glo, 24 h; Potency, µM (doses to about 57.5 µM), without a hit: at the top dose activity change, negative = cytotoxicity, hits mostly cytotoxic; 43,000 compounds, 0.48% hits; also: potency is read from the fitted curve at half-maximal effect; % is scaled to controls: 0 for no effect and ±100 for the full control effect; nearly all actives have a fitted effect of over 65% in size
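Used to flag compounds lowering reporter output through toxicity, this quantitative HTS measures ATP-based CellTiter-Glo luminescence in S16 Pmp22-F2sN Schwann cells after 24 h compound exposure at 37C.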
mTORC1 inh = reduces mTORC1 signaling in Tsc2 and p53 null MEF cells. Tsc2-/- p53-/- MEF, phospho-rpS6 immunofluorescence/PI, 24 h. Potency, µM (doses to about 38.3 µM), inactives show at the top dose activity change, negative = inhibition, hits mostly inhibitors. AID 493208. 44,000 compounds, 0.78% hits;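 also: potency is read from the fitted curve at half-maximal effect; plate controls were DMSO for no effect and rapamycin for full effect; nearly all actives have a fitted effect of over 50% in size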
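Immunofluorescence of rpS6 phosphorylation in Tsc2-/-, p53-/- MEFs after 24 h compound exposure, normalized to propidium iodide signal. Activity is expressed as % positive cells, thresholded with 7.5 nM rapamycin.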
p53null 32C tox = p53 null cell cytotoxicity, permissive temperature. Potency, µM (titrated, usually from 46.1 µM), without a hit: at the top dose activity change, negative = cytotoxicity, most hits filed as cytotoxic. H1299-neo p53 null cells, ATP luminescence, 24 h, 32C. 55,000 compounds, 0.62% hits. AID 903;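 also: potency is read from the fitted curve at half-maximal effect; 0% = DMSO only and -100% = full killing by 100 µM tamoxifen; nearly all actives have a fitted effect of over 55% in size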
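AC50 values derive from Hill modelling of qHTS concentration-response data (up to 46 uM) in H1299-neo cells. Cells were treated 24 h at 32C following overnight attachment at 37C; viability was read as cellular ATP.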
NLuc saturating = inhibits NanoLuc at saturating substrate, PMP22 counter-screen; Potency, µM (highest dose often 57.5 µM), inactives show top-dose activity change, negative = inhibition, usual class: inhibitors; shares compounds with PMP22 txn prim; Secreted NLuc enzyme (filtered S16 cell medium), Nano-Glo luminescence; 690 compounds, 4% hits; AID 1508638; also: potency is read from the fitted curve at half-maximal effect; % is scaled to controls: 0 for no effect and ±100 for the full control effect
NLuc Km ctr = NanoLuc inhibition at Km substrate, PMP22 artifact check; shares compounds with PMP22 txn prim; secreted NLuc enzyme, coelenterazine luminescence, Km conditions; Potency, µM (highest dose often 57.5 µM), for the others: at the highest dose activity change, negative = inhibition, actives largely listed as inhibitors; 690 compounds, 5% hits; also: potency is read from the fitted curve at half-maximal effect; % is scaled to controls: 0 for no effect and ±100 for the full control effect
FLuc ctr PMP22 = firefly luciferase enzyme inhibition artifact for PMP22 screen; 690 tested, under 10 active; purified P. pyralis FLuc, luminescence, 10 min; AID 1508640; shares compounds with PMP22 txn prim; Potency, µM (top dose mostly 57.5 µM), for the others: top-dose activity, negative = inhibition, most hits filed as inhibitors; also: % of control where 0% means no effect
Target sequence (P08659 whole entry, looked up): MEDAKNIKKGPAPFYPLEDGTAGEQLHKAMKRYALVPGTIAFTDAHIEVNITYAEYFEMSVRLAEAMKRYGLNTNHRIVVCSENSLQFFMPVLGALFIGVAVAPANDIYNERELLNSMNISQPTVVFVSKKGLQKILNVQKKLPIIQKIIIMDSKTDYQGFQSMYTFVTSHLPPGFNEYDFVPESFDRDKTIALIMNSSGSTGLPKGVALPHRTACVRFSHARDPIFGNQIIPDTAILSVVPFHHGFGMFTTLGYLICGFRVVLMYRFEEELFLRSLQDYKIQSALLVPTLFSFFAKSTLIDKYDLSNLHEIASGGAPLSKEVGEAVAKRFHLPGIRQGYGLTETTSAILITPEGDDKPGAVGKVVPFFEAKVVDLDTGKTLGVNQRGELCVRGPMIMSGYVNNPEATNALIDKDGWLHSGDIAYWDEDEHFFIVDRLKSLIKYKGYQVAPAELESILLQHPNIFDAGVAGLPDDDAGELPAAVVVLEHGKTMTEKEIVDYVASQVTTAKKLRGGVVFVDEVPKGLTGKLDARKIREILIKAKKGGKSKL
S16 viab conf = confirmation of cytotoxicity in S16 Pmp22-F2sN Schwann cells (luciferase reporters placed in the Pmp22 gene); AID 1508641; Potency, µM (highest dose often 57.5 µM), without a hit: top-dose activity change, negative = viability loss, usual class: cytotoxic; S16 Schwann cells viability, CellTiter-Glo ATP luminescence, 24 h; 690 compounds, 7% hits; shares compounds with PMP22 txn prim; also: potency is read from the fitted curve at half-maximal effect; % is scaled to controls: 0 for no effect and ±100 for the full control effect
PMP22 txn cnf = confirmation of modulators of PMP22 gene transcription in S16 cells; AID 1508646; 690 compounds, 22% hits; shares compounds with PMP22 txn prim; S16 Schwann cells Pmp22-F2sN, dual luciferase, 24 h; Potency, µM (highest dose often 57.5 µM), for inactives: at the highest dose activity change, negative = inhibition, usual class: inhibitors; active = clear falling dose curves in both reporters; inconclusive = both reporters move, but less clearly or upward; inactive = either reporter flat; the % is the FLuc reporter signal; also: potency is read from the fitted curve at half-maximal effect
PMP22 HiBiT cnf = rat PMP22 protein level modulation, confirmatory; shares compounds with PMP22 txn prim; S16 Schwann cells Pmp22-HiBiT, luminescence, 48 h; Potency, µM (top dose mostly 27.9 µM), for inactives: top-dose activity change, negative = inhibition, actives largely listed as inhibitors; 95 tested, under 10 active; AID 1508647
Target sequence (P25094 whole entry, looked up): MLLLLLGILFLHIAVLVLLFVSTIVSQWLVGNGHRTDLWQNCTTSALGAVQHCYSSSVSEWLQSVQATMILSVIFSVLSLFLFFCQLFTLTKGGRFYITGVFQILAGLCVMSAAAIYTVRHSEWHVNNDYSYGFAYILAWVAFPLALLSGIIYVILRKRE
Numbers without * were called inactive. Hits are enriched below; roughly 3.2% of the tested compounds scored in any of these assays. Unless noted, calls follow the shape of the dose curve; as a rule, active = well fitted curve in the direction sought with a large enough effect; inconclusive = small, poorly fitted or top-dose-only effect, or another doubt; inactive = no such curve, though single readings can be large; an effect the other way counts as inactive or inconclusive.

What do the screens show for `COc1ccc(-c2cc3nc(C)c(CCC(=O)N4CCN(c5cc(C)ccc5C)CC4)c(C)n3n2)c(OC)c1`?
p53null 39C kill: -15.3%; PMP22 txn prim: 14.2µM*; S16 F2sN tox: 20.6%; mTORC1 inh: -5.3%; p53null 32C tox: -0.2%; NLuc saturating: inconclusive; NLuc Km ctr: -0.2%; FLuc ctr PMP22: -5.1%; S16 viab conf: -7.4%; PMP22 txn cnf: -38.9%

Results for CCOc1ccc(NC(=O)c2cc3sc(Cl)cc3n2CC)cc1 ?
p53null 39C kill: 13.3%; PMP22 txn prim: 11.9µM*; S16 F2sN tox: -28.2%; mTORC1 inh: -1.3%; p53null 32C tox: -7.1%; NLuc saturating: 2.0%; NLuc Km ctr: 2.0%; FLuc ctr PMP22: 1.3%; S16 viab conf: -6.2%; PMP22 txn cnf: inconclusive

What do the screens show for `COC(=O)c1c(-c2ccc(Cl)cc2)noc1N1CCN(c2ccc(C)cc2C)CC1`?
p53null 39C kill: inconclusive; PMP22 txn prim: 10µM*; S16 F2sN tox: inconclusive; mTORC1 inh: 8.0%; p53null 32C tox: -7.3%; NLuc saturating: -4.8%; NLuc Km ctr: -2.0%; FLuc ctr PMP22: 2.8%; S16 viab conf: inconclusive; PMP22 txn cnf: 19.3µM*

What do the screens show for `O=S(=O)(c1ccccc1)n1nc(-c2ccccc2)nc1NCc1ccc(Cl)cc1`?
p53null 39C kill: -11.0%; PMP22 txn prim: -34.7%; S16 F2sN tox: 2.9%; mTORC1 inh: -0.1%; p53null 32C tox: 9.2%

Results for CC(C)CCn1c(=O)c2sccc2n2c(CCCC(=O)NC(C)c3ccccc3)nnc12 (configuration not stated) ?
p53null 39C kill: -6.1%; PMP22 txn prim: -5.5%; S16 F2sN tox: 11.4%; mTORC1 inh: -0.9%; p53null 32C tox: -3.3%

How did COc1ccc(NC(=O)CC2C(=O)N(c3ccc(C)cc3)C(=O)N2Cc2ccc(C)cc2)cc1 (configuration not stated) do in these assays?
p53null 39C kill: 0.9%; PMP22 txn prim: -35.8%; S16 F2sN tox: -6.5%; mTORC1 inh: 0.4%; p53null 32C tox: -7.9%

How did Cc1ccc(NC(=O)Cn2c(=O)n(Cc3ccc4c(c3)OCO4)c(=O)c3ccc(C(=O)NC4CCCCC4)cc32)c(C)c1 do in these assays?
p53null 39C kill: 27.1%; PMP22 txn prim: 8.43µM*; S16 F2sN tox: 4.0%; mTORC1 inh: -8.9%; p53null 32C tox: 10.1%; NLuc saturating: -1.5%; NLuc Km ctr: -3.4%; FLuc ctr PMP22: 0.6%; S16 viab conf: -25.1%; PMP22 txn cnf: inconclusive

Results for Cc1ccccc1NC(=O)c1ccc(Cl)c(S(=O)(=O)N2CCCCCC2)c1 ?
p53null 39C kill: inconclusive; PMP22 txn prim: -53.4%; S16 F2sN tox: inconclusive; mTORC1 inh: 9.4%; p53null 32C tox: 1.7%

What do the screens show for `CC(=O)Nc1ccc2nc(-c3cc(C)ccc3C)[nH]c2c1`?
p53null 39C kill: -7.3%; PMP22 txn prim: -27.5%; S16 F2sN tox: inconclusive; mTORC1 inh: -4.9%; p53null 32C tox: -14.0%

Results for COc1ccc(-c2cc3nc(C)c(CCC(=O)N4CCN(c5ccccc5F)CC4)c(C)n3n2)c(OC)c1 ?
p53null 39C kill: -1.8%; PMP22 txn prim: inconclusive; S16 F2sN tox: 18.0%; mTORC1 inh: 1.3%; p53null 32C tox: -9.7%

Results for Cc1ccc(CS(=O)(=O)c2ncc(Cl)c(C(=O)Nc3nnc(C(C)C)s3)n2)cc1 ?
p53null 39C kill: inconclusive; PMP22 txn prim: 8.91µM*; S16 F2sN tox: inconclusive; mTORC1 inh: 14.7µM*; p53null 32C tox: 1.5%

What do the screens show for `COc1ccccc1CNC(=O)CSc1nnc(C)c2c(C)n(-c3ccccc3)nc12`?
p53null 39C kill: 6.8%; PMP22 txn prim: 15µM*; S16 F2sN tox: inconclusive; mTORC1 inh: 0.0%; p53null 32C tox: 9.5%; NLuc saturating: inconclusive; NLuc Km ctr: 4.4%; FLuc ctr PMP22: -2.9%; S16 viab conf: -1.0%; PMP22 txn cnf: inconclusive; PMP22 HiBiT cnf: inconclusive

How did CCCCCn1c(=O)[nH]c2cc(C(=O)NCc3ccc(Cl)cc3)ccc2c1=O do in these assays?
p53null 39C kill: -8.9%; PMP22 txn prim: -0.7%; S16 F2sN tox: 1.9%; mTORC1 inh: 4.7%; p53null 32C tox: 1.2%

How did Cn1c(NCc2cccc(Cl)c2)nc2ccccc21 do in these assays?
p53null 39C kill: -7.5%; PMP22 txn prim: -38.4%; S16 F2sN tox: -19.0%; mTORC1 inh: -3.6%; p53null 32C tox: -10.9%

How did CCOc1ccccc1NC(=O)Cn1cnc2onc(-c3ccc(F)cc3)c2c1=O do in these assays?
p53null 39C kill: -10.9%; PMP22 txn prim: -17.3%; S16 F2sN tox: -6.4%; mTORC1 inh: -2.1%; p53null 32C tox: 0.3%

Results for CCOc1ccc(-n2c(SC(C)C(=O)OC)nc3c([nH]c4ccccc43)c2=O)cc1 (configuration not stated) ?
p53null 39C kill: 10.6%; PMP22 txn prim: -52.9%; S16 F2sN tox: inconclusive; mTORC1 inh: -4.1%; p53null 32C tox: 3.4%

Compound activity deposited in PubChem BioAssay by National Center for Advancing Translational Sciences (NCATS).
